SMILES strings stand for the structures. This is part of a sample that, as a whole, favours compounds with a hit. Of some 83,000 tested, about 20% had one in any assay.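 Single-concentration screen, 48 h exposure, 96-well plates. Endpoint: percent growth. Below 10 = active.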 Unmarked numbers belong to inactive results. Calls of active or inactive are those of the source. *1 amine or outer side, *2 acyl side, *3 side chain or, on linkers, in order; H or OH if unused. Where a SMILES comes first, the peptide text is derived from it. Bridges are numbered along the chain shown (N, C = ends). Roman numbers before positions name the chains, in order. [ ]: non-standard residue; d: D form. Actinocin(1to9) = Cc1c2oc3c(C)ccc(C(=O)[*:2])c3nc-2c(C(=O)[*:1])c(N)c1=O; NMeV = CN[CH](C(=O)O)C(C)C; Sar = CNCC(=O)O

This experiment has as its system HOP-92 NSCLC. Put plainly: NCI-60 one-dose screen, 48 h (100 = growth as untreated, 0 = no growth, -100 = all killed). Conditions: 10 µM unless noted. The procedure: Growth inhibition of the HOP-92 human Non-Small Cell Lung tumor cell line is measured as a screen for anti-cancer activity. Cells are grown in 96 well plates and exposed to the test compound for 48 hours. Compounds are tested at a single concentration, which is 10^-5 M for most compounds. The reported endpoint is percent growth (GI% or GIPRCNT), where numbers from 0 - 100% represent growth inhibition, and numbers from -100% - 0 represent cell death. For example, a value of 40 represents 60% growth inhibition. A value of 0 means no net growth occurred over the course of the experiment. A value of -40 indicates 40% of cells at the beginning of the experiment died by the end of the experiment. A value of -100 means all cells are dead at the end of the experiment.
NCI-60 Human Tumor Cell Lines Screen was performed using the standard one-dose NCI protocol, which is described in more detail at https://dtp.cancer.gov/discovery_development/nci-60/default.htm.
Compounds with GIPRCNT values below 10 were considered active. Activity score was based on GIPRCNT using the following formula: […]
Score is 0 for GIPRCNT values of 100 or above, 50 for GIPRCNT values of 0, and 100 for GIPRCNT values of -100.
With `O=C1c2ccccc2Cc2cccc(Cl)c21`, the growth is 110%.
Under `CC(C)(C)c1ccc(CCO)cc1` stands 100%.
Under `C[C@@]1(CO)[C@H](O)CC[C@@]2(C)[C@H]1CC[C@H]1C[C@@H]3C[C@@]12CC[C@@]3(O)COC(=O)CN` stands 45.4%; under `CC1(C)CCCC2=C1C(=O)N(SC(Cl)(Cl)Cl)C2=O`, 89.5%.
As for `CCCCCCCCCCCCN1C(C)=CS/C1=C\C=C\c1scc(C)[n+]1CCCCCCCCCCCC`, the growth is 36.8%.
With `CCCCCCCCCCCCCCCCSC(=NCC)NCC` the figure was -21.3% (active); with `CC1CC(C)(C)OB(OC(C)CC(C)(C)OB2OC(C)CC(C)(C)O2)O1` (stereo not given), 101%.
For the molecule `CC1=CC(=O)C=CC1(C)C(Cl)(Cl)Cl` (stereo not given), the growth was 106%.
Under `CN(C)c1ccc2cc3c(cc2c1)Oc1ccccc1N3.[Cl][Zn][Cl]` stands 98.8%; under `CCN(CC)CCNC(Cc1ccccc1)c1ccc(OCc2ccccc2)cc1` (stereo not given), 6.39% (active); under `Oc1ccc(Br)cc1Sc1cc(Br)ccc1O`, 22.1%.
Under `Oc1cc(Cl)ccc1Cc1ccc(Cl)cc1O` stands -14.4% (active); under `CC(CSc1n[nH]c(=S)s1)c1ccccc1` (stereo not given), 101%; under `Cc1nnc(N/N=C/c2ccc([N+](=O)[O-])o2)[nH]c1=O`, -35.8% (active).
Regarding `CCCCOS(=O)(=O)c1ccccc1`, the growth is 122%.
Under `CC(C)(C)c1ccc(O)c(-c2ccccc2)c1` stands 94.5%; under `CCOC(=O)NC(/C=C/c1ccccc1)NC(=O)OCC`, 108%; under `Cc1cc(N/N=C/c2ccccn2)nc2ccccc12`, -2.87% (active).
For `Nc1nc2ncc(CNc3ccc(C(=O)NC(CCC(=O)NC(CCC(=O)NC(CCC(=O)NC(CCC(=O)NC(CCC(=O)O)C(=O)O)C(=O)O)C(=O)O)C(=O)O)C(=O)O)cc3)nc2c(=O)[nH]1` (stereo not given), the growth is 95.3%.
For `CN=C(N)N/N=C(\C)c1ccc2c(c1)Cc1ccccc1-2`, the growth is -8.45% (active).
Consider `Cc1ccc(/C=C2\CNC/C(=C\c3ccc(C)cc3)C2=O)cc1`, for which the growth was 11%.
Under `O=C1C=CC(=O)N1c1ccc(O)cc1` stands 101%; under `NNc1cccc([N+](=O)[O-])c1`, 122%.
As to `Cn1c(-c2ccccc2)c(/C=C/C2=[N+](C)c3ccccc3C2(C)C)c2ccccc21`, the growth is -17.1% (active).
As for `CCC(=O)c1cc([N+](=O)[O-])c(Br)s1`, the growth is 89.1%.
With `CCCCCCCCC(=O)OCCCC(CCC(CCC1CCCO1)OC(=O)CCCCCCCC)OC(=O)CCCCCCCC` (stereo not given), the growth was 99%.
With `O=S(=O)(O)c1cnccn1` the figure was 94.2%; with `COC(=O)Nc1nc2ccc(C3(c4ccc(F)cc4)OCCO3)cc2[nH]1`, 41.1%.
As for `O=C(c1ccccc1)c1cc2ccccc2oc1=O`, the growth was 51.3%.
Turning to `CCCCC(CCc1ccc([N+](=O)[O-])cc1)(C(C)=O)C(=O)OCC` (stereo not given), the growth is 91.5%.
With `Clc1ccc(-n2ncc3c(NCCCN4CCOCC4)ncnc32)cc1` the figure was 71.3%.
For `O=C(c1ccccc1)C(Br)C(Br)c1ccccc1` (stereo not given), the growth was 46%.
Take `Oc1ccc(Nc2ccc3ccccc3c2)cc1`: the growth is 55.9%.
As to `c1ccc(C2NCCNC2c2ccccc2)cc1` (stereo not given), the growth is 93.6%.
With `COC1=CC(=O)c2c(O)c3c(c(O)c2C1=O)CC(C)(O)OC3` (stereo not given) the figure was -16.4% (active); with `O=C(O)c1cc2c(s1)C(=O)c1sccc1C2=O`, 54.4%.
In the case of `O=[N+]([O-])c1cc(-c2ccccc2)c(O)c([N+](=O)[O-])c1`, the growth is 3.74% (active).
Under `CCc1cccc(CC)c1N1C(=O)C=CC1=O` stands 56.5%; under `CCC(C)C1NC(=O)C(NC(=O)c2c3nc4c(C(=O)NC5C(=O)NC(C(C)CC)C(=O)N6CCCC6C(=O)N(C)CC(=O)N(C)C(C(C)C)C(=O)OC5C)ccc(C)c4oc-3c(C)c(=O)c2N)C(C)OC(=O)C(C(C)C)N(C)C(=O)CN(C)C(=O)C2CCCN2C1=O` (stereo not given) (I: TIP[Sar][NMeV] / II: TIP[Sar][NMeV]; ester I:1-I:C, II:1-II:C; linker I:N-II:N via Actinocin(1to9); configuration not given here), -16.6% (active); under `NNc1ccc(Cl)cc1Cl`, 55.2%.
